The record followed here is PubChem BioAssay (NCATS).

The nature of test [1]: Validation of Assay for Modulators of Lamin A Splicing (AID 1459; active = well fitted curve in the direction sought with a large enough effect in the signal ratio; the % refers to the signal ratio;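 also: cells exposed to compound for two days before reading; 0% is about no effect; ratio rise marks activators and ratio drop marks inhibitors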). Put shortly: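 Splicing correction read as GFP (500-530 nm) over DsRed2 (575-640 nm) object intensity after 48 h compound exposure of reporter HeLa S3 clones (600 cells/well, 2% FBS medium); ancitabine and cycloheximide titrations, 0.5% DMSO as vehicle.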
The target of test [2] is DNA repair nuclease/redox regulator APEX1 (Homo sapiens) (UniProt P27695). The experiment in a line: qHTS Validation Assay for Inhibitors of the Human Apurinic/apyrimidinic Endonuclease 1 (APE1) (AID 1705;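 also: TAMRA fluorescence gain over two minutes as APE1 cuts a quenched THF abasic duplex; series mostly up to about 57 µM; % is scaled to controls: 0 for no effect and ±100 for the full control effect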). The essentials:
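Activity read as rising fluorescence (598 nm emission, 525 nm excitation) from incision of a TAMRA/BHQ-2 duplex carrying a THF abasic site (50 nM). Compound and enzyme sat 15 min at RT before substrate start; signal change between first and third 60-s reads.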

Test [3] in a line: Counterscreen for APE1 Inhibitors: Fluorescent Dye Displacement Validation Assay (AID 1707).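 Also: plate controls were ThO with dsDNA and no compound for no effect and ThO without dsDNA for full effect.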 Put shortly: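 Reaction mixture of 250 nM Thiazole Orange and 50 nM double-stranded abasic-site DNA was dispensed, compounds were pin-transferred, and fluorescence was read at endpoint (480 nm ex, 540 nm em). Reduced fluorescence indicated dye displacement by DNA binding.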
A general note: The purpose of a counterscreen is to sort out artefacts and off-target activity.

Test [4] has as its target Ferritin light chain (Equus caballus) (UniProt P02791). The experiment in a line: qHTS Validation Assay for Identification of Novel General Anesthetics (AID 2323). Also: series mostly up to about 77 µM; % is scaled to controls: 0 for no effect and ±100 for the full control effect. Put shortly:
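Competitive displacement of the profluorescent anesthetic 1-AMA (50% saturated, PBS) from 10 uM apoferritin, 10 min, room temperature. Activity is normalized 380/535 nm fluorescence; concentration-response fitted with a four-parameter Hill equation.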
On the technique in general: In qHTS, concentration-response curves come from the screen itself.

Test [5] concerns the target ATP-dependent DNA helicase Q1 (Homo sapiens) (UniProt P46063). The experiment in a line: qHTS Validation Assay for Inhibitors of RecQ-Like Dna Helicase 1 (RECQ1) (AID 2353).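 Also: plate controls were DMSO vehicle for no effect and enzyme-free control for full effect.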 The essentials:
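RECQ1T1 50 nM; forked duplex (20 bp + 30-nt ss tails) 200 nM, ATP 2 mM final; pH 8.0, 2 mM MgCl2, 2.5 ug/ml poly(dI-dC); 15 min compound preincubation; discontinuous kinetic read over 2 h at RT.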

Test [6] can be described thus: Quantitative high throughput screen for delayed death inhibitors of the malarial parasite plastid, 96 hour incubation (AID 488745). Also: nearly all actives have a fitted effect of over 70% in size. Also: potency is read from the fitted curve at half-maximal effect. The essentials: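 Readout is firefly luciferase luminescence from an integrated reporter in P. falciparum; lower signal marks inhibited growth. Cultures at 2% hematocrit and 0.1% parasitemia were treated with compound across two generations (96 h, 37 C, 5% CO2).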

A short description of test [7]: Quantitative high throughput screen for delayed death inhibitors of the malarial parasite plastid, 48 hour incubation (AID 488752). Also: nearly all actives have a fitted effect of over 65% in size. Also: potency is read from the fitted curve at half-maximal effect. The essentials: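 First, compound was pinned into RPMI 1640 medium containing 0.5% Albumax. Next, reporter-parasite-infected erythrocytes were added to 2% hematocrit and 0.1% parasitemia. After 48 h at 37 C under 5% CO2, luciferase detection reagent was added and luminescence read.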

The target in test [8] is M-phase phosphoprotein 8 (Homo sapiens) (UniProt Q99549). Kind of test: qHTS Validation Assay for Inhibitors for MPP8 Chromodomain Interactions with Methylated Histone Tails (AID 488949). Also: nearly all actives have a fitted effect of over 55% in size. Also: potency is read from the fitted curve at half-maximal effect. Put shortly: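 AlphaScreen proximity signal from streptavidin donor and Ni-chelate acceptor beads (10 ug/mL each) reported binding of MPP8 to trimethyl-K9 H3(1-18) peptide, both at 50 nM. The complex formed 30 min before a 30 min compound exposure at room temperature, in PBS pH 7.4.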

Test [9] deals with Transient receptor potential cation channel subfamily V member 1 (Homo sapiens) (UniProt Q8NER1). Kind of test: HTS Assay for Compounds that Act as Enhancers of the Vanilloid Receptor 1 (AID 488979). Also: 0% is about no effect. The essentials:
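TRPV1-expressing cells loaded with Fluo-8 calcium dye; compounds added and calcium influx read kinetically for 3 min (agonist phase), then capsaicin at EC20 added and read 2 min more for enhancement. Fluorescence ex 480/em 520 nm.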

Test [10] has as its target Thyrotropin receptor (Homo sapiens) (UniProt P16473). The experiment in a line: qHTS Assay for Antagonists of the Thyroid Stimulating Hormone Receptor (AID 488980). Also: series mostly up to about 58 µM; 0% is about no effect. Put shortly: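 Inhibition of cAMP raised by EC80 TSH (4 nM final) was read by HTRF, with lysate cAMP competing against cAMP-d2 for cryptate antibody after 30 min at room temperature. The cells were transfected HEK293 held in phosphodiesterase inhibitor RO 20-1724 at 70 uM.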

Test [11] has as its target Thyrotropin-releasing hormone receptor (Homo sapiens) (UniProt P34981). The experiment in a line: qHTS for Small Molecule Agonists and Allosteric Enhancers of Human TRH Receptor: Validation Screen for Agonists (AID 493127;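 active = calcium activation more than 3 SD above the typical response in the agonist read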;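 also: intracellular calcium rise by fluo-8 fluorescence before TRH EC20 addition; 0% is about no effect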). Conditions: TRH receptor agonist cell assay; at 2 µM; active compounds read high. The essentials: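 Compounds are added by online pintool to dye-loaded TRHR cells while fluorescence is recorded every second. A rise in calcium signal during the agonist read marks activation; a later 10 nM TRH addition (EC20) serves the separate enhancer mode.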

Test [12] has as its target Galactokinase (Homo sapiens) (UniProt P51570). The experiment in a line: qHTS Validation Assay for Inhibitors of Human Galactokinase (GALK) (AID 493189). Also: 0% is about no effect. The essentials: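 Inhibition was measured as remaining ATP, detected by luciferase luminescence after a 1 h room-temperature reaction. Final conditions: 5 nM GALK, 100 uM galactose, 35 uM ATP, pH 8.0 HEPES buffer.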

Test [13] is described as follows: Validation screen for small molecules that induce DNA re-replication in SW480 colon adenocarcinoma cells (AID 504364). Also: 0% is about no effect. Put shortly: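 Image-based qHTS: compounds were incubated with SW480 cells for 48 hr, nuclei stained with Hoechst, and per-nucleus fluorescence intensity scanned to flag cells with excess DNA content.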

Values without a mark were called inactive. Records with an inconclusive call do not appear. Active and inactive are the calls of the source. Unless noted, calls follow the shape of the dose curve; as a rule, active = well fitted curve in the direction sought with a large enough effect; inconclusive = small, poorly fitted or top-dose-only effect, or another doubt; inactive = no such curve, though single readings can be large; an effect the other way counts as inactive or inconclusive.

Thyrotropin receptor (Homo sapiens), sequence (P16473 whole entry, looked up): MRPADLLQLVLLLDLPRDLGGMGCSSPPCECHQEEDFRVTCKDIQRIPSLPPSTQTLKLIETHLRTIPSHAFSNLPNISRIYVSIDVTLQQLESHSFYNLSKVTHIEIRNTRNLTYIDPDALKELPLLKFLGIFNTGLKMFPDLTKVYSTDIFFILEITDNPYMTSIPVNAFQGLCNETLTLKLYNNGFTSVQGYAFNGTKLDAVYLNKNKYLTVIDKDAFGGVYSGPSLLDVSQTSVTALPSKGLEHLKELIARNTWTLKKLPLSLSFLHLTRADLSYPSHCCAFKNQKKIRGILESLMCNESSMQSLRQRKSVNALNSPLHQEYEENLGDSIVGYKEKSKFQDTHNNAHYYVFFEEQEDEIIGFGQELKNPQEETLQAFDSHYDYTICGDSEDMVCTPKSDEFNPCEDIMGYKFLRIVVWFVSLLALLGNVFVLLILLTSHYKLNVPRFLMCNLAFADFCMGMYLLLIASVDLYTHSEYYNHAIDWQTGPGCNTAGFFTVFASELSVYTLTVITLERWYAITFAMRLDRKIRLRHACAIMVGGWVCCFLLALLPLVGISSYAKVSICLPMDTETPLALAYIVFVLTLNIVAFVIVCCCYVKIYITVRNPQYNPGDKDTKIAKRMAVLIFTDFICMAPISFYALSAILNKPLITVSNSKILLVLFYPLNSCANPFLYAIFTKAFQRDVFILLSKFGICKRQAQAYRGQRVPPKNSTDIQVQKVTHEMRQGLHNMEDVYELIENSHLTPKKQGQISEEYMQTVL
Ferritin light chain (Equus caballus), sequence (P02791 2-175 limits assumed): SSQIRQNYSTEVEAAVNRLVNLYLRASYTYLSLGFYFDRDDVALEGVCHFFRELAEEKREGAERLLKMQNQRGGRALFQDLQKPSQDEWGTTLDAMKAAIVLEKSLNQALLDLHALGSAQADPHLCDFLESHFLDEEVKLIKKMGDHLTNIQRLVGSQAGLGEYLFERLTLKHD
Galactokinase (Homo sapiens), sequence (P51570 whole entry, looked up): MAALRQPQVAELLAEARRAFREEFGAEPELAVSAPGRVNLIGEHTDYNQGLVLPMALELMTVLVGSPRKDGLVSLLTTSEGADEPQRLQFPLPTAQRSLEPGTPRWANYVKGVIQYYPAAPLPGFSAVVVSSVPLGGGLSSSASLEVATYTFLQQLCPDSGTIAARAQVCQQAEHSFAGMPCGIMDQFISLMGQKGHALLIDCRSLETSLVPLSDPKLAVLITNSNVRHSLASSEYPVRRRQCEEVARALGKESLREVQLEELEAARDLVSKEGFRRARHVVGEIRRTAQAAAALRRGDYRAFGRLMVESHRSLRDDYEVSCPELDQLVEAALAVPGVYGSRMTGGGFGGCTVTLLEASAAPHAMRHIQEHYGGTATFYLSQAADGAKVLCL
Thyrotropin-releasing hormone receptor (Homo sapiens), sequence (P34981 whole entry, looked up): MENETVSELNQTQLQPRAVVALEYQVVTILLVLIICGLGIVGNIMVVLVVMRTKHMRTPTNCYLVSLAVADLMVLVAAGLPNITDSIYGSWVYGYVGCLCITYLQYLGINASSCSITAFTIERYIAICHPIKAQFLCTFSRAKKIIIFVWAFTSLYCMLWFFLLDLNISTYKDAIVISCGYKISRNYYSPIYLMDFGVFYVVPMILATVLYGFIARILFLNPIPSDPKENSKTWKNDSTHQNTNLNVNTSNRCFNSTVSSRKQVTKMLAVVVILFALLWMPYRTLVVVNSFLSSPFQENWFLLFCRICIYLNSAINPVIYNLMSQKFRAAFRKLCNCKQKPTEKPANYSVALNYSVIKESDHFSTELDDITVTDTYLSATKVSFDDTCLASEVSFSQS
ATP-dependent DNA helicase Q1 (Homo sapiens), sequence (P46063 whole entry, looked up): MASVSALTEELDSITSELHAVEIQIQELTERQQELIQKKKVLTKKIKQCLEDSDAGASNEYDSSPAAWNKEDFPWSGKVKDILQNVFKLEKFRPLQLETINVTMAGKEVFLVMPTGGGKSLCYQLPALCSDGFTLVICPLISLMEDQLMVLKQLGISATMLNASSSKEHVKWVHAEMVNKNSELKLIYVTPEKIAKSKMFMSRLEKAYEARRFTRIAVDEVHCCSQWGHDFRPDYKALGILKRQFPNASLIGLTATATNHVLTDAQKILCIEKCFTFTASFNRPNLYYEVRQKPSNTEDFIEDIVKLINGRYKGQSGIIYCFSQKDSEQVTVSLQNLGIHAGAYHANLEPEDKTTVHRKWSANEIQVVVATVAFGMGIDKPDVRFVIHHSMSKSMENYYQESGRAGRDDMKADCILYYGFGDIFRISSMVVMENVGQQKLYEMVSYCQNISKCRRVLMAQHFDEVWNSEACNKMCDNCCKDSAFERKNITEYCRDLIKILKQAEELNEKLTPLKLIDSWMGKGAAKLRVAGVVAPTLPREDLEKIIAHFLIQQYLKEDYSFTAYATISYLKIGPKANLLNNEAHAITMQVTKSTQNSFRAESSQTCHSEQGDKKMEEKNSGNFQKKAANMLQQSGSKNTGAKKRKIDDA
Transient receptor potential cation channel subfamily V member 1 (Homo sapiens), sequence (Q8NER1 whole entry, looked up): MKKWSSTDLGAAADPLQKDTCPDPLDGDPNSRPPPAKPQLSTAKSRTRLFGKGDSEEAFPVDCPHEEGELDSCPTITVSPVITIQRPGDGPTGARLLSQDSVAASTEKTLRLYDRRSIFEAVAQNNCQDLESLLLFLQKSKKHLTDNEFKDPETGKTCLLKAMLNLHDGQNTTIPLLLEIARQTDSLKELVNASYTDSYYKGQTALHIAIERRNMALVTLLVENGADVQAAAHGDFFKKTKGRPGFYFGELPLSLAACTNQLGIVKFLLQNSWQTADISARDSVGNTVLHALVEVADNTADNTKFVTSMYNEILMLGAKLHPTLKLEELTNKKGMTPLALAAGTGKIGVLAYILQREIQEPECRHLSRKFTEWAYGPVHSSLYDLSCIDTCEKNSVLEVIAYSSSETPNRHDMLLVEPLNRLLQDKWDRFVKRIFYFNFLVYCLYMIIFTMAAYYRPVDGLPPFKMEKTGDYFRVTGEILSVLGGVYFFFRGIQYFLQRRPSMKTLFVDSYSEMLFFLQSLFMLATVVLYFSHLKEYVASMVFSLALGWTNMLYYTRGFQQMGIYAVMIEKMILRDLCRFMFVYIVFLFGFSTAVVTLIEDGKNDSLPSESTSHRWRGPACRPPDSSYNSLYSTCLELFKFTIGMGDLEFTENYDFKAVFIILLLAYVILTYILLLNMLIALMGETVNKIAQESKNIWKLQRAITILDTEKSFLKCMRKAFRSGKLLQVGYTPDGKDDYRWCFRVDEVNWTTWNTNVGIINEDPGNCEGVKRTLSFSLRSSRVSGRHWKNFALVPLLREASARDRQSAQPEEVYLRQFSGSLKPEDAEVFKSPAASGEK
M-phase phosphoprotein 8 (Homo sapiens), sequence (Q99549 whole entry, looked up): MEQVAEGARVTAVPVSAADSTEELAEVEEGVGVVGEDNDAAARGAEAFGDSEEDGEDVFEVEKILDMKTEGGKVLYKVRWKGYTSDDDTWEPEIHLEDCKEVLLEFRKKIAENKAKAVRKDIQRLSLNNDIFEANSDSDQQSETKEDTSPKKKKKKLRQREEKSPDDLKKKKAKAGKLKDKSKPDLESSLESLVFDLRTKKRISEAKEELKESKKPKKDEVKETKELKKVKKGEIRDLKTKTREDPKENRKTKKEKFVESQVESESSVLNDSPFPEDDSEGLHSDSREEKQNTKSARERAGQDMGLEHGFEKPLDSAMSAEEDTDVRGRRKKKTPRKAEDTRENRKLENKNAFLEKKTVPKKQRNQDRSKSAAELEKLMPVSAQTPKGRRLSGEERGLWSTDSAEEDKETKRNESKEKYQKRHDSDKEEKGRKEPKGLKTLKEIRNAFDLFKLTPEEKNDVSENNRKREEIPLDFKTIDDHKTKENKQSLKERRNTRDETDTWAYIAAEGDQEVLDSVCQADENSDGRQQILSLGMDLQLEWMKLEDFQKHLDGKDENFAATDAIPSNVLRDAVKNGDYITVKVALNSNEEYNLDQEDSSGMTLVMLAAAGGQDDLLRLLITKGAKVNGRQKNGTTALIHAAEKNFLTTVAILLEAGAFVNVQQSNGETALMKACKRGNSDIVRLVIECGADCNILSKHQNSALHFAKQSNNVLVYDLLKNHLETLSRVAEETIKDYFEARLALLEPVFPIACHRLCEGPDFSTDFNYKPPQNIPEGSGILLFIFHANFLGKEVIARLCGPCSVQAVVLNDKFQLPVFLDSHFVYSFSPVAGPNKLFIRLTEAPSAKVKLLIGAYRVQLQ
DNA repair nuclease/redox regulator APEX1 (Homo sapiens), sequence (P27695 whole entry, looked up): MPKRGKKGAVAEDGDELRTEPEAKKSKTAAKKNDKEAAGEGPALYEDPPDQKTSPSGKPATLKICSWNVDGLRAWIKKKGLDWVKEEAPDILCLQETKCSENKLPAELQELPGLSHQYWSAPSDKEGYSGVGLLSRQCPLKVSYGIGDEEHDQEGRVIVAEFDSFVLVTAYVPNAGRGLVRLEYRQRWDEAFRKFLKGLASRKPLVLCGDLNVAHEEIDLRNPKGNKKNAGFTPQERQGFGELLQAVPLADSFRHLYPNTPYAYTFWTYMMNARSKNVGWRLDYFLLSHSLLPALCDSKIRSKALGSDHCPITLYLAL

For `OC[C@H]1O[C@@H](n2cnc3c(N[C@H]4CC5CCC4C5)ncnc32)[C@H](O)[C@@H]1O` (stereo not given in full), the result in test [1], in [4], in test [9], in test [10], in test [12] and in test [13] was inactive. Further, the Potency entry in [2], in [3], in [5], in test [6], in test [7] and in test [8] was “inactive” each time. In test [11], the activation is 0.875%.
Turning to `C[C@H](Cc1ccccc1)Nc1ncnc2c1ncn2[C@@H]1O[C@H](CO)[C@H](O)[C@H]1O`, the call in [1], in test [4], in [9], in test [10], in test [12] and in test [13] was inactive. The Potency entry in test [2], in [3], in test [5], in test [6] and in test [8] was “inactive” each time. Further, the activation in test [11] is -2.69%.
As for `Nc1ncnc2c1ncn2[C@@H]1O[C@H](CO)[C@H](O)[C@H]1O`, the outcome in test [1], in test [4], in test [9], in [10], in test [12] and in test [13] was inactive. In addition, the Potency result in [2], in test [3], in test [5], in test [6], in test [7] and in test [8] was “inactive” throughout. The activation in [11] is 1.5%.
On to `CSc1nc(N)c2ncn([C@@H]3O[C@H](COP(=O)(O)OP(=O)(O)O)[C@H](O)[C@H]3O)c2n1`, for which the outcome in test [1], in test [4], in test [9], in [10], in test [12] and in [13] was inactive. The Potency entry in test [2], in [3], in test [5], in test [6], in [7] and in test [8] was “inactive” throughout. The activation in test [11] was 17.3%.
Consider `CN(C)C1C(=O)C(C(N)=O)=C(O)[C@@]2(O)C(=O)C3=C(O)c4c(O)ccc(Cl)c4[C@@H](O)C3C[C@@H]12` (stereo not given in full), for which the compound was called inactive in [1], in [4], in test [9], in test [10] and in [12]. Moreover, the Potency result in test [2], in test [3], in test [5] and in [8] was “inactive” throughout. The Potency in test [6] was 0.738 µM (active); in test [7], 6.57 µM (active). The activation in test [11] is 1.62%.
`CC(O)[C@@H](O)[C@H]1CNc2nc(N)[nH]c(=O)c2N1` (stereo not given in full): the compound was called inactive in test [1], in test [9], in test [10], in test [12] and in test [13]. Besides, the Potency entry in test [2], in [3], in [5], in [6], in test [7] and in [8] was “inactive” in each case. Besides, the activation in [11] was 0.0625%.
Consider `CN1CCc2cc(Cl)c(O)cc2C(c2ccccc2)C1` (stereo not given), for which the call in test [1], in test [4], in [9], in test [10], in test [12] and in test [13] was inactive. The Potency entry in test [2], in test [3], in test [5] and in test [8] was “inactive” each time. Besides, in test [11], the activation is 1.12%.
With `COc1ccc(CCNC[C@@H](O)c2ccc(O)cc2)cc1OC`, the call in test [1], in [4], in test [9], in [10], in test [12] and in test [13] was inactive. Besides, the Potency result in [2], in [3], in [5], in test [6], in [7] and in test [8] was “inactive” in each case.
As to `Nc1nc2c(nc(Br)n2C2O[C@H]3COP(=O)(O)O[C@@H]3C2O)c(=O)[nH]1` (stereo not given in full), the compound was called inactive in [1], in test [4], in [9], in [10], in test [12] and in [13]. Further, the Potency entry in [2], in [3], in test [5] and in test [8] was “inactive” throughout. Besides, in test [7], the Potency is 10.4 µM (active). In addition, the activation in test [11] was 0.812%.
Take `N=C1Sc2ccccc2C2=NCCCN12`: the compound was called inactive in test [1], in test [4], in test [9], in test [10], in [12] and in test [13]. The Potency entry in test [2], in test [3], in test [5], in [6] and in test [7] was “inactive” throughout. Moreover, the Potency in test [8] is 10 µM (active). For the same compound, in test [11], the activation is 0.125%.
Take `CN1C[C@H](C(=O)N[C@]2(C)O[C@@]3(O)C4CCCN4C(=O)[C@H](Cc4ccccc4)N3C2=O)C[C@@H]2c3cccc4[nH]cc(c34)C[C@H]21` (stereo not given in full): the outcome in test [1], in [4], in test [9], in test [10], in test [12] and in [13] was inactive. Moreover, the Potency entry in test [2], in test [3] and in test [5] was “inactive” in each case. The Potency was 2.94 µM (active) in test [6] and 2.33 µM (active) in test [7]. Further, in test [11], the activation is 0.625%.
